Results reported in PubChem BioAssay (NCI).
Compounds without any hit were thinned out: in the full panel of roughly 83,000, 20% have a hit.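 Plates (96-well) were seeded with cells, treated with compound at one concentration, and incubated for 48 hours before percent growth was determined.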 A number with no mark means an inactive call. Active and inactive are the calls of the source. The calls were made as follows: active = growth percent below 10; inactive = the rest.

system: NCI-H226 lung; experiment: NCI-60 one-dose screen, 48 h (100 = growth as untreated, 0 = no growth, -100 = all killed); settings: 10 µM unless noted

SMILES | growth
COc1cc2oc(-c3cccc(C(=O)Nc4cccc([N+](=O)[O-])c4)c3)cc(=O)c2c(OC)c1OC | -18.5% (active)
COc1cc2c(c(OC)c1OC)C(=O)CC(c1cccc(NC(=O)c3cc(N)ccc3Cl)c1)O2 (stereo not drawn) | 54.3%
CCOC(=O)/C=C/c1cccc2c1C(=O)NC(C)(c1cc3cc(Cl)ccc3oc1=O)N2 (stereo not drawn) | 46.1%
CC(C)c1ccc2c(N)c(C(=O)Nc3cccc(C(F)(F)F)c3)sc2n1 | 69.3%
O=C(C1=CNC(=S)NC1c1ccc(O)cc1)c1cc2ccccc2oc1=O (stereo not drawn) | 95.7%
COc1cc(-c2cc(-c3cccc(OCC(=O)O)c3)[nH]c(=O)c2C#N)cc(OC)c1OC | 98.2%
COc1cccc(-c2nc(Nc3ccc(S(N)(=O)=O)cc3)c3ccccc3n2)c1 | 25.9%
N#Cc1c(-c2ccc(Cl)cc2)nc2n[nH]c(-c3ccc(Cl)cc3)c2c1-c1ccc(C(F)(F)F)cc1 | -30.7% (active)
CC12CC[C@@H]3[C@]4(C)COC(c5cn[nH]c5-c5ccc(Br)cc5)O[C@@H]4CC[C@@]3(C)[C@@H]1CC(C1=CCOC1=O)O2 (stereo partly drawn) | 59.7%
CC1=C(C(=O)OCc2ccccc2)C(c2c(O)cc(O)cc2O)n2c(nc3ccccc32)N1 (stereo not drawn) | 62.2%
COc1ccc2[nH]c(O)c(N=NC(=O)Cn3c(-c4ccccc4)nc4cc(C)ccc43)c2c1 | 11.7%
C=C1CC[C@@H]2[C@]3(C)COC(c4cn(-c5ccccc5)nc4-c4ccccc4)O[C@@H]3CC[C@@]2(C)[C@@H]1C/C=C1/C(=O)OC[C@H]1O (stereo partly drawn) | -90.4% (active)
CN(C)CCCNC(=O)c1cc(NC(=O)c2cc(NC(=O)c3ccc(/C=C/c4ccccc4)cc3)cn2C)cn1C | 50.3%
O=C(NNc1ccccc1)n1c(=O)c2ccccc2c(=O)n1-c1ccccc1 | 95.7%
C(=C\c1cc(/C=C/c2ccccc2)c2ccccc2n1)/c1ccccc1 | 106%
COc1cc2c(c(OC)c1OC)C(=O)CC(c1cccc(NC(=O)c3cc([N+](=O)[O-])ccc3Cl)c1)O2 (stereo not drawn) | 25.3%
O=c1c2ccccc2nc(-c2ccccc2)n1/N=C/c1ccc2ccccc2c1 | 53.3%
CC(/C=C1\SC(=S)N(CCCC(=O)NC(CC(C)C)C(=O)O)C1=O)=C\c1ccccc1 (stereo not drawn) | 91.1%
CCOc1ccc(C(=O)NC(=S)Nc2ccc(S(N)(=O)=O)cc2)cc1 | 97.1% [100 µM]

SMILES | growth
O=C(CCN1C(=O)/C(=C/c2ccc(F)cc2)SC1=S)N1CCOCC1 | 74.2%
CC1(C)CC[C@]2(C(=O)Nc3ccc(F)cc3)CC[C@]3(C)C(=CCC4[C@@]5(C)C[C@@H](O)[C@H](O)[C@@](C)(CO)C5CC[C@]43C)C2C1 (stereo partly drawn) | 25.5%
NS(=O)(=O)c1ccc(-n2cc(-c3cccc(NC(=O)c4cc(C(F)(F)F)cc(C(F)(F)F)c4)c3)nn2)cc1 | 27.5%
COc1cc(C2CC(c3cc(OC)c(OC)c(OC)c3)=NN2c2ccccc2)ccc1OCc1ccc(C)cc1 (stereo not drawn) | 80.2%
Cc1ccc2c(N)c(C(=O)Nc3ccc(-c4ccccc4)cc3)sc2n1 | 45.1%
C=C1CCC2C3(C)COC(c4ccccc4F)OC3CCC2(C)C1CC(O)C1=CCOC1=O (stereo not drawn) | 83.6%
COc1ccc(-c2nnc3ccc(N/N=C/c4ccc(C)cc4)nn23)cc1 | 54.6%
COc1cc(-c2ccc(/C=N/NC(=O)c3[nH]c4ccc(Br)cc4c3-c3ccccc3)o2)cc(OC)c1OC | 49.6%
COc1ccc2c(c1)c(-c1cc3nc(-c4cn(C)c5ncccc45)cc(N)n3n1)cn2C | -16.6% (active)
O=C(COc1ccc(NC(=O)Nc2ccccc2)cc1)N=Nc1c(O)[nH]c2ccc([N+](=O)[O-])cc12 | 18.6%
CCCCCCn1c(O)c(N=Nc2nc(-c3cc4ccccc4oc3=O)cs2)c2ccccc21 | 67.8%
COc1ccc(NC(=O)Cn2c3c(sc2=O)[C@H]2[C@@H](O)[C@@H](O)[C@H](O)[C@@H]2CS3)cc1 | 96.3%
CCCCc1c(Nn2cnnn2)no[n+]1[O-] | 82%
CN1CCN(/C(=N\c2sc(-c3ccccc3)nc2-c2ccccc2)c2ccccc2)CC1 | 96.4%
C=C1CC[C@@H]2[C@]3(C)COC(c4cn[nH]c4-c4ccccc4)O[C@@H]3CC[C@@]2(C)[C@@H]1C/C=C1/C(=O)OCC1O (stereo partly drawn) | -30.6% (active)
CN(C)c1ccnc(NCCCSC(c2ccccc2)(c2ccccc2)c2ccccc2)c1 | 53%
CC12CC[C@@H]3[C@]4(C)COC(c5cn[nH]c5-c5cccc(Br)c5)O[C@@H]4CC[C@@]3(C)[C@@H]1CC(C1=CCOC1=O)O2 (stereo partly drawn) | 37.8%
Brc1ccc(-c2n(Cc3ccc4ccccc4c3)c(-c3ccccc3)c(-c3ccccc3)[n+]2Cc2ccc3ccccc3c2)cc1 | -51.6% (active)
O=C(NN1C(=O)/C(=C/C=C/c2ccc([N+](=O)[O-])o2)SC1=S)c1ccc(Cl)cc1 | -97.1% (active)
